Compounds with a hit are over-represented: about 3% of the library has one in this group of screens.
ClpP mod: qHTS Assay for Activators of ClpP; ATP-dependent Clp protease proteolytic subunit (Bacillus subtilis (strain 168)), P80244; purified B. subtilis ClpP, FRET peptide cleavage, 20 min; Potency, µM (highest dose often 57.5 µM); hit rate 1.9% among 340,000; AID 651965, 2013; active = well fitted falling curve with a large enough effect; inconclusive = small, poorly fitted or top-dose-only effect; inactive = no such curve, though single readings can be large or run the other way; also: the source files actives as falling curves though it sought activators and does not explain the sign; nearly all actives have a fitted effect of over 65% in size
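ClpP 10 microg/mL final, pH 8 Tris/KCl buffer with BSA, glycerol, Tween-20; compound pinned in; FRET-FV substrate; RT 20 min; Ex320/Em430; ΔFRET vs ADEP 5.8 microM, DMSO, no enzyme.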
BCR signal inh: blocks chronic active B-cell receptor signaling; Potency, µM (series often up to 46.1 µM), usual class: inhibitors; ABC-DLBCL IkBa-CBG/CBR reporter, luminescence ratio, 4 h; hit rate 0.05% among 340,000; active = well fitted inhibition curve with a large enough effect in the signal ratio, with a control signal flat, not every such curve was filed as active; inconclusive = small, poorly fitted or top-dose-only effect, or effect the other way, or a change in a side signal; the % refers to the signal ratio
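Compounds up to 46 uM were incubated four hours with TMD8 cells whose green CBG68 luciferase is fused to IkappaBalpha; red CBR luminescence normalised the signal, and concentration-effect curves were fitted to fusion, red and ratio data.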
12-LOX inh: ALOX12 (human) lipoxygenase inhibition; P18054; purified 12hLO, xylenol orange hydroperoxide absorbance; Potency, µM (series often up to 108 µM), actives largely listed as inhibitors; hit rate 1.1% among 580,000; active = well fitted inhibition curve with a large enough effect; inconclusive = small, poorly fitted or top-dose-only effect, or another doubt; inactive = no such curve, though single readings can be large or run the other way
Target sequence (P18054 whole entry, looked up): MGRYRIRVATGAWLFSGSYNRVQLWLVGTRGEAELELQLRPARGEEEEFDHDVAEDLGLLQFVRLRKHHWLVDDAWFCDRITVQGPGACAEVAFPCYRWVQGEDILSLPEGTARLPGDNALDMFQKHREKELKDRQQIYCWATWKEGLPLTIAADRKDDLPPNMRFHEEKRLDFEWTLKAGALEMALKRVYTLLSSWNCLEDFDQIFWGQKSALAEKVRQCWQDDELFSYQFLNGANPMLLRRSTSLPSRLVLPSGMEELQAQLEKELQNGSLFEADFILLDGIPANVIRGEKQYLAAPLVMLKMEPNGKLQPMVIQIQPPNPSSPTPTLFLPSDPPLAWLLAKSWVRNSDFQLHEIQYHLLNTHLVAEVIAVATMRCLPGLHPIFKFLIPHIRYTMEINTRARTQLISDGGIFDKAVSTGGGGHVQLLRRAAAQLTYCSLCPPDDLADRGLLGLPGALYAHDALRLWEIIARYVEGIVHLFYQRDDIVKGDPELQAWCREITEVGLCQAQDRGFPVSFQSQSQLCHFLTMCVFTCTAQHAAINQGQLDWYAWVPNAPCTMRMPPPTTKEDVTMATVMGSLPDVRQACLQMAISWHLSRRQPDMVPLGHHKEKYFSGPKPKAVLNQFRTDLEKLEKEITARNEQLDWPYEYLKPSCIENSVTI
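Purified human 12hLO (150 nM final) in 25 mM Hepes, 0.01% Triton X-100, pH 7.0 was preincubated 15 min at room temperature with compound. Then 40 uM arachidonic acid was added, 30 min. Hydroperoxide was read by Fe-XO absorbance ratio 573/405 nm.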
hERG WT inh: inhibitors of human wildtype KCNH2 potassium channel. Q12809. U2OS, BacMam KCNH2, thallium flux FluxOr; hits give low values. activity change, % at 1.84 µM. hit rate 0.37% among 340,000;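 active = maximum activity change below -70%; inconclusive = maximum activity change between -70% and -50%; inactive = maximum activity change above -50%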
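U2OS cells transduced with wild-type KCNH2 virus are loaded with FluxOr dye for 45 min, and thallium flux is measured in kinetic reads before and after stimulation buffer. Rate constants are normalized to DMSO controls.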
LDHA block: LDHA (human) enzyme inhibition; P00338; purified LDHA, NADH/diaphorase-resazurin fluorescence; hits give low values; activity change, % (values are at about 110 or 230 µM); hit rate 0.15% among 480,000; in the data active = activity change below about -30%; inconclusive = mostly about -25% to -30%
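LDH5 2 nM; NADH 0.06 mM, pyruvate 0.2 mM; 200 mM Tris pH 7.4, EDTA, Tween-20; 5 min RT. Detection: diaphorase 0.133 mg/mL + resazurin 37 µM, fluorescence ex540/em590 at 0 and 20 min; normalized to enzyme-free and DMSO wells.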
KCNH2 3.1 block: inhibitors of human KCNH2 3.1 potassium channel isoform | U2OS KCNH2 3.1, thallium flux FluxOr; hits give low values | activity change, % (tested at about 1.8 µM) | hit rate 0.95% among 340,000;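 active = maximum activity change below -70%; inconclusive = maximum activity change from -70% to -50%; inactive = maximum activity change above -50%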;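 also: thallium influx rate constant from kinetic fluorescence after stimulation buffer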
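U2OS cells transduced with KCNH2 3.1 mutant virus (1.77 x 10^8 /mL, 4 h), plated overnight at 37 C, loaded 45 min with FluxOr dye plus Red40 quencher. Thallium flux rate constant from kinetic reads after stimulation buffer, normalised to controls.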
Each line names hits and unclear results; the compound was inactive in the other large screens.

O=c1[nH]c2ccccc2nc1-c1cccs1	ClpP mod 14µM
C#CCN(C[C@H]1[C@H](OC(=O)NCC2CCCCC2)[C@H](OC(=O)NCC2CCCCC2)C[C@H]2C(=O)N(c3ccccc3)C(=O)[C@@H]12)S(=O)(=O)c1ccc(C)cc1	12-LOX inh 44.7µM (no result: BCR signal inh)
CCOC(=O)c1nn(-c2ccccc2)c(=O)cc1OCC(=O)Nc1cccc(OC)c1	none
COc1ccc(-c2nnc(SCCS(=O)(=O)c3ccc(Cl)cc3)o2)cc1OC	none (no result: ClpP mod, BCR signal inh, hERG WT inh, KCNH2 3.1 block)
CCCn1cc(SCC(=O)Nc2cccc(C)c2)c2ccccc21	12-LOX inh inconclusive (no result: ClpP mod, BCR signal inh, hERG WT inh, KCNH2 3.1 block)
CC(C)N1C[C@@H]2CN(C(=O)CCCn3ccnc3)C[C@]2(C(=O)O)C1	none (no result: ClpP mod, BCR signal inh, hERG WT inh, LDHA block, KCNH2 3.1 block)
CC1(c2ccccc2)N(Cc2ccc(O)cc2)C(=O)OC12CCN(Cc1c[nH]c3ccccc13)CC2 (stereo not given)	12-LOX inh 45µM (no result: ClpP mod, BCR signal inh, hERG WT inh, LDHA block, KCNH2 3.1 block)
Cc1nc(N2CCC(C(=O)O)(n3cccn3)CC2)cc(-n2cccn2)n1	none (no result: ClpP mod, BCR signal inh, hERG WT inh, LDHA block, KCNH2 3.1 block)
O[C@@H]1CN(Cc2cccs2)[C@@H](c2ccc(Cl)cc2)C[C@H]1n1cc(-c2ccc(F)cc2)nn1	LDHA block -30 (no result: BCR signal inh)
COCCCNC(=O)c1cc2c(-c3cccc(OC)c3)nn(C)c2s1	BCR signal inh inconclusive
NC(=O)C1CCN(CC(O)COc2ccc(-c3ccccc3)cc2)CC1 (stereo not given)	BCR signal inh inconclusive, KCNH2 3.1 block -86 (no result: ClpP mod)
Cn1ccnc1SCC(=O)n1c2c(c3ccccc31)CCCC2	ClpP mod 32µM
COc1ccc2oc(-c3ccc(NC(=O)c4ccc(Cl)cc4Cl)cc3)nc2c1	ClpP mod 35.5µM (no result: BCR signal inh, hERG WT inh, KCNH2 3.1 block)
Cn1nnnc1SCCNCc1ccc(Cl)cc1	KCNH2 3.1 block -95.0
COC(=O)c1ccc(COC(=O)c2cc(C(C)=O)c[nH]2)cc1	12-LOX inh inconclusive (no result: ClpP mod, BCR signal inh, hERG WT inh, KCNH2 3.1 block)
COc1nc(-c2ccccc2)ccc1-c1noc(-c2ccco2)n1	ClpP mod 32µM, 12-LOX inh 20µM
CCNC(=O)NC(=O)CN(C)C(C)C(C)(C)C (stereo not given)	none (no result: ClpP mod, BCR signal inh, hERG WT inh, KCNH2 3.1 block)
OC1CCCN(Cc2cccc3ccccc23)C1 (stereo not given)	none
O=C(NCC1CCCO1)C(c1cccs1)N(Cc1ccccc1Cl)C(=O)c1ccc(-c2ccccc2)[nH]1 (stereo not given)	ClpP mod 31.6µM
C/C=C/c1ccc(OCC(O)CN(C)Cc2ccc(SC)cc2)c(OC)c1 (stereo not given)	12-LOX inh inconclusive, hERG WT inh inconclusive, KCNH2 3.1 block -112.3
O=C(NNC(=O)c1cc2cc3ccccc3nc2s1)c1cccc(Cl)c1	LDHA block -51.4
O=S(=O)(c1cccc2nsnc12)N1CCCC1c1ccc(Cl)cc1 (stereo not given)	none (no result: ClpP mod, BCR signal inh, hERG WT inh, KCNH2 3.1 block)
Clc1ccc2c(NCc3ccccc3)ccnc2c1	none (no result: ClpP mod)
CCN(CC)CCNc1ccnc2cc(Cl)ccc12	ClpP mod 32µM, BCR signal inh inconclusive
Cc1ccc2c(=O)cc(C(=O)NCC(c3cccs3)N3CCCCCC3)oc2c1C (stereo not given)	none (no result: ClpP mod, BCR signal inh, hERG WT inh, KCNH2 3.1 block)
Nc1ccccc1C(=O)NCc1ccc(Cl)cc1	ClpP mod 7.1µM
N#C/C(=C/c1ccc(N2CCCCCC2)o1)c1cccc(F)c1	12-LOX inh inconclusive
Cc1cc(C)c2c(N)c3ccccc3nc2n1	BCR signal inh inconclusive
CC(C#N)OC(=O)c1ccccc1Cc1ccccc1 (stereo not given)	12-LOX inh inconclusive (no result: ClpP mod, BCR signal inh, hERG WT inh, KCNH2 3.1 block)
COc1cc(C2c3cc4c(cc3OC(NNC(N)=O)C2C)OCO4)cc(OC)c1OC (stereo not given)	none (no result: BCR signal inh)
COc1cccc(-c2nn(C)c3sc(C(=O)NCc4ccccn4)cc23)c1	ClpP mod 28.2µM, BCR signal inh inconclusive
CN(CCc1ccccn1)C(=O)Nc1ccc(C(C)(C)C)cc1	ClpP mod 28.2µM
Cn1c2ccccc2n2c(=O)cc(-c3ccccc3)c(C#N)c12	BCR signal inh inconclusive

Bioassay records (PubChem)
